We go through 31 compounds from the supplement of paper PMC13380429.

In one experiment the test system is Vero E6 infected with SARS-CoV-2. The experiment can be described thus: morphology score (similarity to uninfected cells); higher = more like uninfected cells. To be noted: 24 h.
Compound `CC(C)N1Cc2cc(S(C)(=O)=O)ccc2N(CCN2CC=C(c3c[nH]c4cc(F)ccc34)CC2)S1(=O)=O` (10 µM) returned a morphology score of 0.178.

On to `COc1ccc(/C=C/C(=O)O)cc1` [trans-4-methoxycinnamic-acid] (10 µM), for which the morphology score came out at 0.07.

`COc1cc2nc(N3CCN(C(=O)COc4c(OC)cccc4C(C)C)CC3)nc(N)c2cc1OC` (10 µM) came in with a morphology score of -0.065.

Compound `CN1CCN(C(=O)O[C@H]2c3nccnc3C(=O)N2c2ccc(Cl)cn2)CC1` (10 µM) registered a morphology score of -0.0495.

`NC(=O)c1ncn([C@@H]2O[C@H](CO)[C@@H](O)[C@H]2O)c1O` [mizoribine] (10 µM) had a morphology score of 0.0626.

Regarding `CC1CCc2c(N3CCC(O)CC3)c(F)cc3c(=O)c(C(=O)O)cn1c23` (stereo unspecified) [nadifloxacin] (10 µM), the morphology score is -0.0037.

For the next experiment the test system is unchanged. The experiment can be described thus: SARS-CoV-2 infection rate relative to infected DMSO; higher = more infection, active = 60 or less. As to conditions: 24 h.
As for `Cc1cc(C(=O)O)sc1C(N)C(=O)O` (stereo unspecified) (10 µM), the SARS-CoV-2 infection rate was 95% (inactive).

For the compound `CCOC(=O)Nc1nc2ccccc2[nH]1` [lobendazole] (10 µM), the SARS-CoV-2 infection rate is 101% (inactive).

With `CCOC(=O)CC(=O)N1CCSC1COc1ccccc1OC` (stereo unspecified) [moguisteine] (10 µM), the SARS-CoV-2 infection rate was 99.5% (inactive).

As for `Cc1nn(C)c2c1C(c1ccc(C(F)(F)F)cc1)C(C#N)=C(N)O2` (stereo unspecified) (10 µM), the SARS-CoV-2 infection rate is 98% (inactive).

For the compound `CC(C)(C)NC(=O)[C@@H]1C[C@@H]2CCCC[C@@H]2CN1C[C@@H](O)[C@H](Cc1ccccc1)NC(=O)[C@H](CC(N)=O)NC(=O)c1ccc2ccccc2n1` [saquinavir] (10 µM), the SARS-CoV-2 infection rate was 106% (inactive).

Consider `COc1ccc(-c2nc3cc(C4=NNC(=O)CC4C)ccc3[nH]2)cc1` (stereo unspecified) [pimobendan] (10 µM), for which the SARS-CoV-2 infection rate was 94% (inactive).

For the compound `O=C(CN1C2=NCCN2c2ccccc21)c1ccc(-c2ccccc2)cc1` (10 µM), the SARS-CoV-2 infection rate is 35% (active).

For the compound `CC(C)C(=O)SCCCCC[C@H](NC(=O)OC(C)(C)C)C(=O)NC12CC3CC(CC(C3)C1)C2` (10 µM), the SARS-CoV-2 infection rate was 97% (inactive).

As for `CC1(C)CCC2=C(O1)c1ccccc1C(=O)C2=O` [beta-lapachone] (10 µM), the SARS-CoV-2 infection rate was 78.5% (inactive).

With `C[N+]1(C)[C@@H]2C[C@@H](OC(=O)[C@H](CO)c3ccccc3)C[C@H]1[C@@H]1O[C@@H]12` [methscopolamine] (10 µM), the SARS-CoV-2 infection rate is 96% (inactive).

Take `CC(=O)N(CC(C)C(=O)O)c1c(I)cc(I)c(N)c1I` (stereo unspecified) [iocetamic-acid] (10 µM): the SARS-CoV-2 infection rate was 97% (inactive).

For `CCCCCCCCNC(=O)/C(C#N)=C/c1cn(CCCN(C)C)c2ccccc12` [dynole-34-2] (10 µM), the SARS-CoV-2 infection rate was 35.5% (active).

For the compound `C=C1/C(=C\C=C2/CCC[C@]3(C)[C@@H]([C@H](C)/C=C/C=C/C(O)(CC)CC)CC[C@@H]23)C[C@@H](O)C[C@@H]1O` [seocalcitol] (10 µM), the SARS-CoV-2 infection rate is 110% (inactive).

Take `C=C1/C(=C\C=C2/CCC[C@]3(C)[C@@H]([C@H](C)CCCC(C)(C)O)CC[C@@H]23)C[C@@H](O)C[C@@H]1O` [calcitriol] (10 µM): the SARS-CoV-2 infection rate is 108% (inactive).

As for `O=S(=O)(Cc1ccccc1)Nc1ccc(-c2ccc3c(cnn3-c3ccc(F)cc3)c2)c(C(F)(F)F)c1` (10 µM), the SARS-CoV-2 infection rate is 91.5% (inactive).

Consider `CCCCCCCCCCCCCCCCCC(=O)OCC(O)CO` (stereo unspecified) [monostearin] (10 µM), for which the SARS-CoV-2 infection rate was 108% (inactive).

In the case of `CCOC(=O)C1=C(N)Oc2ccc(Br)cc2C1C(C#N)C(=O)OCC` (stereo unspecified) (10 µM), the SARS-CoV-2 infection rate was 108% (inactive).

As for `CC[C@@H](CO)NC(=O)[C@@H]1C=C2c3cccc4[nH]cc(c34)C[C@H]2N(C)C1` [methylergometrine] (10 µM), the SARS-CoV-2 infection rate is 96.5% (inactive).

Take `O=P(O)(O)C(O)(Cc1cccnc1)P(=O)(O)O` [risedronate] (10 µM): the SARS-CoV-2 infection rate was 89% (inactive).

`Fc1ccc(Cn2c(NC3CCNCC3)nc3ccccc32)cc1` [tecastemizole] (10 µM): the SARS-CoV-2 infection rate was 111% (inactive).

With `O=C1[C@H]2CCCC[C@H]2C(=O)N1CCCCN1CCN(c2nsc3ccccc23)CC1` [perospirone] (10 µM), the SARS-CoV-2 infection rate was 115% (inactive).

For `CCOC(=O)[C@H](Cc1ccc([N+](=O)[O-])cc1)NC(=O)c1ccccc1` (10 µM), the SARS-CoV-2 infection rate was 84.5% (inactive).

In the case of `CCOC(=O)c1ccc(-n2cc(Cc3cnc(OCC)nc3)c(=O)nc2SCc2ccc(F)cc2)cc1` (10 µM), the SARS-CoV-2 infection rate was 90.5% (inactive).

`CC1(C)OC2(C)C(O)CC1CC2O` (stereo unspecified) [epomediol] (10 µM): the SARS-CoV-2 infection rate was 100% (inactive).

Consider `O=C(O)CCNc1cc(N2CCc3ccccc3CC2)nc(-c2ccccn2)n1` (10 µM), for which the SARS-CoV-2 infection rate is 101% (inactive).
